# Source: PubChem
# The list is not random: actives were taken first. Their share in the collection is about 18%.
# Six1-Eya2 blk = inhibitors of human Six1/Eya2 interaction; AlphaScreen GST-Six1/His-Eya2 binding, biochemical; stronger effect = lower value; activity change, % (no concentration beside the values); 360,000 compounds, 0.56% hits; in the data active means activity change below about -65%; inconclusive means mostly about -30% to -63%
# Target sequence (O00167 whole entry, looked up): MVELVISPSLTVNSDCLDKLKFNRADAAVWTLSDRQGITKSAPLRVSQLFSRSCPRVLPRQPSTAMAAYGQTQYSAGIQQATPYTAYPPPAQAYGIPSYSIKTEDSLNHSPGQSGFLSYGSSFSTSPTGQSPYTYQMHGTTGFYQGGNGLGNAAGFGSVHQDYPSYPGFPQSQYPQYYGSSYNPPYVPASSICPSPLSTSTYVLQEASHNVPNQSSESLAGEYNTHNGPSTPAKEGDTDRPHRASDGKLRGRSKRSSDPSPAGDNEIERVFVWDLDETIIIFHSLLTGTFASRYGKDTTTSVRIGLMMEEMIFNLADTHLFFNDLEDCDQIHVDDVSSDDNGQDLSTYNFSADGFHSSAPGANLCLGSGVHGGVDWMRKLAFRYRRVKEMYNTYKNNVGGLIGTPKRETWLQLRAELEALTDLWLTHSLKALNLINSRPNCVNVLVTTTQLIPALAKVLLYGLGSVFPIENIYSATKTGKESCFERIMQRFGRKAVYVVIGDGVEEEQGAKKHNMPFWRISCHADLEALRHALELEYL
# Target sequence (Q15475 whole entry, looked up): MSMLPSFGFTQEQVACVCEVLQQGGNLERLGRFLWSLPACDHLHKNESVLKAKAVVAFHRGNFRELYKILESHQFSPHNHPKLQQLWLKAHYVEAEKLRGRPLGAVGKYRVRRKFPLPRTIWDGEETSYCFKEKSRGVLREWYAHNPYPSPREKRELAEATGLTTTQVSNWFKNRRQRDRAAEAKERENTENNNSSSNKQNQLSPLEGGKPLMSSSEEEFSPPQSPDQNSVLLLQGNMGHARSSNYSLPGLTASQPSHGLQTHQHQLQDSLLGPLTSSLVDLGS
#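 AlphaScreen with GST-Six1 and His-Eya2 (5X mix: 250 nM and 500 nM), glutathione donor and nickel acceptor beads; buffer 50 mM Tris pH 8.0, 300 mM NaCl, 1 mM TCEP; 1 h at 37 C in the dark.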
# DT40 TDP1 no CPT = qHTS for Inhibitors of human tyrosyl-DNA phosphodiesterase 1 (TDP1): qHTS in cells in absence of CPT | DT40 Tdp1-/- hTDP1 cells, no CPT, ATP luminescence, 48 h | Potency, µM (titrated, usually from 46.2 µM), most hits filed as inhibitors | 420,000 compounds, 15% hits; further: nearly all actives have a fitted effect of over 55% in size
#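 Cells were dispensed at 400 per well, compounds added by pin tool, plates incubated ≥48 hr at 37 °C, then CellTiter-Glo added for 30 min at room temperature before luminescence reading. Line: DT40 Tdp1-/- complemented with hTDP1; camptothecin omitted.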
# IL-1B inflam inh = inflammasome signaling inhibition, IL-1 beta readout; THP-1 LPS/ATP IL-1B secretion, AlphaLISA, 16 h; stronger effect = lower value; AID 743279; 360,000 compounds, 4.7% hits; activity change, % at 57.5 µM; in the data active means activity change below about -50%; inconclusive means mostly about -30% to -49%
#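 Secreted IL-1B measured by AlphaLISA bead assay after 16 h compound exposure of THP-1 cells; compounds (final up to 57.5 uM) added 1 h before LPS (250 ng/mL) and ATP (1.25 mM) stimulation; lower signal means less secretion.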
# TDP1 inh = TDP1 (human) enzyme inhibition; 350,000 compounds, 0.28% hits; recombinant TDP1, AlphaScreen DNA substrate cleavage; Potency, µM (top dose mostly 130 µM), hits mostly inhibitors; further: nearly all actives have a fitted effect of over 40% in size
#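 Compounds were preincubated with Tdp1 (1 nM final) for 15 min at room temperature before substrate (15 nM final) started a 5 min reaction; beads (10 ug/ml final) were then added for 10 min before AlphaScreen detection.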
# TDP1 cell CPT = growth inhibition of DT40 Tdp1-/-;hTDP1 cells with camptothecin (screen for TDP1 inhibitors); 420,000 compounds, 12% hits; AID 686979; chicken DT40 Tdp1-/-;hTDP1 cells + 20 nM CPT, ATP luminescence, 48 h; Potency, µM (top dose mostly 46.2 µM), hits mostly inhibitors; further: nearly all actives have a fitted effect of over 55% in size
#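 Chicken DT40 Tdp1-/- cells complemented with human TDP1, 400 cells/well, exposed to compounds plus 20 nM camptothecin for at least 48 h at 37 C; viability read as ATP content by CellTiter-Glo luminescence.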
# CtBP-E1A blk = blocks the CtBP interaction with E1A; 340,000 compounds, 0.49% hits; AlphaScreen GST-E1A/His-CtBP binding, 1536-well; stronger effect = lower value; activity change, % (test concentration not listed); in the data active means activity change below about -65%; inconclusive means mostly about -30% to -63%
#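 Homogeneous bead-based format: GST-tagged E1A captured on glutathione donor beads, His-tagged CtBP on nickel acceptor beads; compounds precede bead addition by 2 h at 37 °C.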
# Numbers stand for hits; . = inactive; ? = inconclusive; / = not tested or not shown. Unless noted, the call rests on the fitted dose curve; in most records, active means well fitted curve in the direction sought with a large enough effect; inconclusive means small, poorly fitted or top-dose-only effect, or another doubt; inactive means no such curve, though single readings can be large; an effect the other way counts as inactive or inconclusive.
SMILES,Six1-Eya2 blk,DT40 TDP1 no CPT,IL-1B inflam inh,TDP1 inh,TDP1 cell CPT,CtBP-E1A blk
CC1(C)CC(Nc2ccc(Nc3ccccc3)cc2)CC(C)(C)N1,?,4.6µM,-81,.,16µM,/
Cc1ccc(S(=O)(=O)NCC(=O)OCC(=O)c2ccc(S(=O)(=O)N3CCCCC3)cc2)cc1C,.,.,.,/,.,.
Cn1c(N2CCOCC2)nc2c1c(=O)n(Cc1ccc(Cl)cc1)c(=O)n2C,.,?,.,/,?,.
CCOc1ccccc1N1CC(C(=O)Nc2cccc(S(=O)(=O)N3CCCCC3)c2)CC1=O (stereo not drawn),.,23µM,.,.,?,.
COc1ccc(C(C)(O)c2nc(-c3cccs3)cs2)cc1 (stereo not drawn),.,?,.,/,?,.
COC(=O)C(C)Sc1ncnc2c1c(-c1ccccc1)cn2-c1ccc(F)cc1 (stereo not drawn),/,16µM,/,.,4.1µM,/
COc1ccc(-n2cc(-c3ccccc3)c3c(N4CCCC(C)C4)ncnc32)cc1 (stereo not drawn),/,10.3µM,/,.,16.4µM,/
CN(CCO)C(=O)c1cn(C2CCCN(Cc3cc4ccccc4s3)C2)nn1 (stereo not drawn),/,.,/,/,.,/
COC(=O)CNC(=O)[C@@]1(Cc2ccccc2)C=C[C@@H](C)N1C(=O)c1ccccc1,/,/,/,.,/,/
CCCCNC(=S)N/N=C/c1ccccc1F,.,14.6µM,.,.,?,.
COc1ccc(C)cc1NC(=O)CN(c1ccc(F)cc1)S(C)(=O)=O,.,.,.,.,.,.
COc1ccc(OC)c(-c2cc(C(=O)NCc3cccs3)no2)c1,.,?,.,.,20.6µM,.
O=C(NCC1COc2ccccc2O1)C1CCN(S(=O)(=O)c2ccccc2)CC1 (stereo not drawn),.,.,.,.,.,.
O=C(CC(=O)N/N=C\c1ccccc1)NCCc1ccccc1,.,.,.,.,.,.
COC(=O)c1ccc(-c2csc(NC(=O)C3=COCCO3)n2)cc1,.,.,.,/,.,.
Cc1nc(C(=O)NC2CCOCC2)sc1C1(C)CC(c2cccc([N+](=O)[O-])c2)=NO1 (stereo not drawn),.,?,.,.,?,.
Cc1cc(C)c2cc(CN(CCCN(C)C)C(=S)NCc3ccccc3)c(=O)[nH]c2c1,.,?,-73,.,21µM,.
O=S1(=O)CC(N2CCN(Cc3ccccc3F)CC2)CN1Cc1cn(Cc2ccc(C(F)(F)F)cc2)nn1 (stereo not drawn),.,9.2µM,.,/,13µM,.
CCCC1=C(C(=O)OCC)C(/C=C/c2ccccc2)n2ncnc2N1 (stereo not drawn),.,13µM,.,.,16µM,.
CC(=O)c1ccc(N2CCN(CC(O)COC(c3ccccc3)c3ccccc3C)CC2)cc1 (stereo not drawn),.,?,?,.,23µM,.
CCn1c(Cc2ccc(OC)cc2)nnc1SCC(=O)N1CCN(c2ccccc2)CC1,.,?,.,.,?,.
O=C1CC(N2CCC(O)CC2)C(=O)N1c1ccc(Br)cc1 (stereo not drawn),.,?,.,.,?,.
CN(Cc1ccccc1)Cc1cc(=O)oc2ccc3ccccc3c12,.,18µM,.,/,?,.
O=C(CSc1nc2ccccc2[nH]1)NC(=O)NCc1ccco1,.,.,.,.,.,.
Clc1ccc(CNc2ccccn2)cc1,.,.,?,.,?,.
SMILES,Six1-Eya2 blk,DT40 TDP1 no CPT,IL-1B inflam inh,TDP1 inh,TDP1 cell CPT,CtBP-E1A blk
O=C(Nc1ccc(Cl)cc1)Nc1cccc(C(=O)O)c1,.,.,.,.,.,.
COc1ccc(OC(F)(F)F)cc1CC1(C)C(=O)Nc2ccc(-c3ccsc3)cc21 (stereo not drawn),.,?,.,/,?,.
Cc1cc(C)nc(N/N=C/C2=C(O)CC(c3ccc(F)cc3)CC2=O)n1 (stereo not drawn),?,9.2µM,.,.,23µM,/
Cc1nnc(-n2cnc3ccccc32)c2ccccc12,.,.,.,.,.,.
O=C(CCCc1nc(-c2ccc(Cl)cc2)no1)NC1CCCC1,.,8.2µM,.,.,8.2µM,.
COC(=O)c1scc(-c2ccc(C)cc2)c1S(=O)(=O)N1CCN(c2ccc(F)cc2)CC1,/,1.84µM,/,.,8.2µM,/
CCOc1ccc(CCNC(=O)c2c(C)noc2C)cc1OCC,.,.,.,/,.,.
Fc1ccc(C(c2nnnn2C2CCCC2)N2CCN(Cc3ccccc3)CC2)cc1 (stereo not drawn),.,?,-53.6,.,18.4µM,.
COc1ccccc1CNC(=O)CSCc1nc(-c2ccc(OC)c(OC)c2)oc1C,/,18.4µM,/,.,?,/
CCC(=O)c1ccc(OCC(O)CNCCc2ccc(Cl)cc2)cc1 (stereo not drawn),.,?,?,/,?,/
CCCCn1c(O)c(/C=C2\C=NN=C2c2ccccc2)sc1=S,.,?,-85.1,.,?,.
O=C(COC(=O)c1cc2c(s1)CCCC2)Nc1ccc(Cl)cn1,.,.,.,.,.,.
CCc1ccc(C(O)c2ncc(-c3ccccc3C(F)(F)F)[nH]2)cc1 (stereo not drawn),.,?,.,/,29µM,.
[O-][n+]1onc2c1CCc1c-2nc(-c2ccccc2)n1OCc1ccccc1,.,.,.,.,?,.
CCOc1ccc(CN2CCN(Cc3cnc(-c4ccccc4)s3)CC2CCO)cc1 (stereo not drawn),.,20.6µM,.,.,?,/
COc1ccccc1-n1c(SCC(=O)NCc2ccc3c(c2)OCO3)nc2cc([N+](=O)[O-])ccc21,.,21µM,?,.,4.1µM,.
COc1ccc(-c2cn3cc([N+](=O)[O-])ccc3n2)cc1OC,?,?,.,.,?,/
CCOC(=O)c1c(NC(=O)CSc2cn(CCNC(=O)c3ccc(OC)cc3)c3ccccc23)sc2c1CCC2,/,.,/,.,?,/
Cc1[nH]c2ccccc2c1C(c1ccccn1)N1CCC(C)CC1 (stereo not drawn),.,20.6µM,-106.6,.,20.6µM,.
Cn1c(SCc2nnc(-c3ccccc3Br)o2)nc2sc3c(c2c1=O)CCC3,.,18µM,.,.,?,.
CC1CCCC(NC(=O)Cn2c(Cl)nc3c2c(=O)n(C)c(=O)n3C)C1C (stereo not drawn),.,20.6µM,.,.,?,.
O=c1c2c(nc3cc(-c4ccccc4)[nH]n13)CCC2,.,.,.,.,.,.
CCOc1cc(CN2CCCC(C(=O)c3cccc(C(F)(F)F)c3)C2)ccc1O (stereo not drawn),.,26µM,.,.,?,.
CSCCNC(=O)C1(C)CCN1C(=O)c1ccc(C(C)(C)C)cc1 (stereo not drawn),.,14.6µM,.,/,18.4µM,.
CCOC(=O)C1(CC2CC2)CCN(Cc2ccc3cccc(F)c3n2)CC1,.,16µM,?,.,21µM,.
Cc1nonc1NC(=O)CSc1nc(C2CCCCC2)nc2ccccc12,.,23µM,-74,.,29µM,.
COc1cccc(NC(=O)CSc2nc3ccc(NC(=O)c4ccco4)cc3s2)c1,/,18.4µM,/,.,13µM,/
COc1ccc(Cl)cc1S(=O)(=O)N1CCN=C1C,.,?,.,.,18µM,.
